Reference: PubChem BioAssay AID907 (National Center for Advancing Translational Sciences (NCATS), 2007)
Some of the results follow. Records with an inconclusive call do not appear. Active and inactive are the calls of the source. Calls follow the shape of the dose curve; as a rule, active = well fitted activation curve with a large enough effect; inconclusive = small, poorly fitted or top-dose-only effect, or effect the other way; inactive = flat fitted curve, though single readings scatter.

Assay: Confirmation Concentration-Response Assay for Cell signaling CRE-BLA (Fsk stim) - HEK293 CREB Luciferase
Settings: HEK293 CRE-luc2P, NKH477 EC10 potentiation, luminescence, 4 h
Source text: NIH Molecular Libraries Screening Centers Network [MLSCN] NIH Chemical Genomics Center [NCGC] MLSCN Grant: 1X01MH079867-01 Assay Provider: Marshall W. Nirenberg, U.S. National Heart, Lung and Blood Institute CRE Luciferase Assay Overview Memories persist for different lengths of time, from seconds or minutes to a lifetime. There are two kinds of memory: short-term memory (STM) and long-term memory (LTM). STM lasts for minutes to hours, which maybe mediated by modifications of molecules involved in synaptic functions. LTM lasts for days or longer, and may be due to the formation of new synapses or restructuring of existing synapses. LTM, but not STM, requires gene transcription and synthesis of proteins. CREB (cyclic-AMP Responsive Element Binding Protein) is one of the candidates plays an important role for enhancement of some types of LTM. CREB, a family of transcription factors, regulates the transcription of genes containing cAMP Responsive Elements (CRE). CRE is a nucleotide sequence often found in the promoter regions of genes that are binding sites for CREB. Using a luciferase reporter-gene under control of cAMP responsive element, a cell-based assay [CRE-luc2P HEK293 developed by Promega] was used to measure forskolin-induced signaling. The selected compounds were measured for their ability to modulate positively the action of EC10 NKH 477, a water soluble forskolin, on reporter gene activity. Compounds were screened in a titration series in 1536-well format. Positive modulators were identified based on the AC50 values derived from the screening data.
NCGC Assay Protocol Summary 2500 cells/5uL in DEME with 1% FBS was dispensed into 1536-well plates and cells were cultured at 37 degrees Celsius overnight. Next day 23 nL of compounds or DMSO were delivered to each well using a pin tool, and 1uL of EC10 level of NKH 477, or EC100 level of IBMX, a PDE inhibitor, in the present of NKH 477, or assay medium was added. And then the plates were incubated at 37 degrees Celsius for 4 hours. 6 uL of Bright-Glo luciferase (Promega, WI) was added to each well. After incubated at room temperature for 10min the plates were measured for luminescence intensity on a ViewLux (Perkin Elmer) detector. Keywords: NIH Roadmap, MLSCN, MLSMR, qHTS, NCGC, CRE, luciferase, reporter-gene assay.

Potency, active:
Cc1nn(-c2ccccc2)c2sc(C(=O)N(Cc3ccco3)C(C)C(=O)NC(C)(C)C)cc12 (stereo not given) 4.47 µM
CC1CCc2sc3nc(N4CCN(CCO)CC4)n4ncnc4c3c2C1 (stereo not given) 12.6 µM
COc1ccc(CCNC(=O)CSc2nc(C)nc3c2oc2ccccc23)cc1OC 10 µM
CCc1nc(Nc2ccc3nccnc3c2)c2oc3ccccc3c2n1 1.26 µM
Cc1nc(SCC(=O)Nc2cc(C)on2)c2c3c(sc2n1)CCCC3 4.47 µM
